# In PubChem BioAssay (NCATS):
# Several values for one entry are separate records, joined by “and”; a condition that tells them apart may be missing. Identical values can stand only once. Records with an inconclusive call do not appear. Some compounds were tested as several samples or in several runs, with calls that do not always agree. Activity calls are given as the source filed them. The call rests on the fitted dose curve; in most records, active means well fitted curve in the direction sought with a large enough effect; inconclusive means small, poorly fitted or top-dose-only effect, or another doubt; inactive means no such curve, though single readings can be large; an effect the other way counts as inactive or inconclusive.
# Columns and labels:
# [1] = Viability qHTS for spleen associated tyrosine kinase inhibitor (SYKi) naive MV4-11 cells (AID 1963823); further: nearly all actives have a fitted effect of over 40% in size
# Method in brief: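 qHTS, SYK inhibitor-naive MV4-11; 500 cells/well; 72 hr compound exposure, 37 C; CellTiter-Glo added, 10 min RT; luminescence read.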
# [2] = Viability qHTS for spleen associated tyrosine kinase inhibitor (SYKi) drug resistant MV4-11 cells (AID 1963824); further: nearly all actives have a fitted effect of over 35% in size
# Method in brief: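 CellTiter-Glo luminescence, read 10 min after reagent addition, reports viability after a 72 hr compound exposure. Cells are an MV4-11 line made resistant to SYK inhibition, seeded at 500 per well onto compound-containing plates.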
# [3] = Quantitative highthroughput screen to assess conditional lethalithy of NOMO1 cells grown in RPMI1640 with untreated serum (RPMI+s) (AID 1963876); further: nearly all actives have a fitted effect of over 35% in size;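 on Viability: 100% = DMSO wells and 0% = empty wells without cells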
# Method in brief: (§1)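 Each medium arm—HPLM with 10% dialyzed FBS, or RPMI1640 with 5 mM glucose and 10% untreated or dialyzed FBS—was screened against an 11-point, 3-fold compound titration for 48 h at 37 °C, with CellTiter-Glo luminescence as endpoint.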
# [4] = Quantitative highthroughput screen to assess conditional lethalithy of NOMO1 cells grown in Human Plasma-Like Medium with dialyzed fetal bovine serum (HPLM+ds) (AID 1963878); further: nearly all actives have a fitted effect of over 35% in size;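 on Viability: 100% = DMSO wells and 0% = empty wells on each plate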
# Method in brief: as §1
# [5] = Quantitative highthroughput screen to assess conditional lethalithy of P12 Ichikawa cells grown in Human Plasma-Like Medium with dialyzed fetal bovine serum (HPLM+ds) (AID 1963879); conditions: Potency: viability; further: nearly all actives have a fitted effect of over 35% in size; on Viability: series mostly up to about 46 µM
# Method in brief: as §1
# [6] = Quantitative highthroughput screen to assess conditional lethalithy of P12 Ichikawa cells grown in RPMI1640 with dialyzed fetal bovine serum (RPMI+ds) (AID 1963880); conditions: Potency: P12-Ichikawa viability; further: nearly all actives have a fitted effect of over 35% in size;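 on Viability: 100% = DMSO wells and 0% = empty wells on each plate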
# Method in brief: as §1
# [7] = Quantitative highthroughput screen to assess conditional lethalithy of P12 Ichikawa cells grown in RPMI1640 with untreated serum (RPMI+s) (AID 1963881); conditions: Potency: viability; further: nearly all actives have a fitted effect of over 35% in size;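 on Viability: series mostly up to about 46 µM; 100% = DMSO wells and 0% = empty wells without cells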
# Method in brief: as §1
# [8] = Quantitative highthroughput screen to assess conditional lethalithy of SEM cells grown in Human Plasma-Like Medium with dialyzed fetal bovine serum (HPLM+ds) (AID 1963882); further: nearly all actives have a fitted effect of over 35% in size; on Viability: series mostly up to about 46 µM
# Method in brief: as §1
# [9] = Quantitative highthroughput screen to assess conditional lethalithy of SEM cells grown in RPMI1640 with unreated serum (RPMI+s) (AID 1963883); further: nearly all actives have a fitted effect of over 35% in size;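 on Viability: 100% = DMSO wells and 0% = empty wells without cells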
# Method in brief: as §1
# [10] = Quantitative highthroughput screen to assess conditional lethalithy of SEM cells grown in RPMI1640 with dialyzed fetal bovine serum (RPMI+ds) (AID 1963884); further: nearly all actives have a fitted effect of over 35% in size;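 on Viability: series mostly up to about 46 µM; 100% = DMSO control wells and 0% = empty wells without cells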
# Method in brief: as §1
# [11] = Cellular viability qHTS for adrenocortical cancer (ACC) cell line SW-13 (AID 1963989); conditions: SW-13 ACC cells viability, CellTiter-Glo, 48 h; activity (max response): stronger effect = lower value; further: nearly all actives have a fitted effect of over 65% in size;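 on activity (max response): cells grown in serum-free medium with ITS supplement; on the % scale 0 is the no-effect control and ±100 the full control effect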
# Method in brief: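 IC50 and maximal-response values come from four-parameter logistic fits of titration data. SW-13 cells in serum-free medium received compounds (up to 46 uM final) for 48 h before CellTiter-Glo luminescence.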
# [12] = Cellular viability qHTS for adrenocortical cancer (ACC) cell line NCI-H295R (AID 1963990); further: nearly all actives have a fitted effect of over 60% in size;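 on activity change, negative = viability loss: 0% = DMSO only wells and -100% = full killing with cytotoxic reference compound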
# Method in brief: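 Adrenocortical carcinoma cells, suspended at 300 000 cells/mL in serum-free DMEM plus ITS, rested overnight before pin transfer of compound. After two days' incubation, ATP-dependent luminescence was recorded and curve-fitted.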
# Potency means the concentration at half of the fitted maximal effect.
SMILES,Potency [1],Potency [2],Potency [3],Potency [4],Potency [5],Potency [6],Potency [7],Potency [8],Potency [9],Potency [10],activity (max response) [11],Potency [12],Potency [11],"activity change, negative = viability loss [12]"
CC(C)c1cc(C(C)C)c(CC(=O)NS(=O)(=O)Oc2c(C(C)C)cccc2C(C)C)c(C(C)C)c1,11.6 µM (active),4.68 µM (active),inactive,inactive,inactive,inactive,inactive,inactive,inactive,inactive,-25.2% (inactive),,,
CN(C)c1ccc(C2Nc3ccc4ccccc4c3C3=C2C(=O)CC(C)(C)C3)cc1Br (stereo not given),inactive,14.8 µM (active),inactive,inactive,inactive,inactive,inactive,inactive,inactive,inactive,-5.19% (inactive),inactive,,
CN1CCN(Cc2ccc(NC(=O)Nc3ccc(Oc4cc(NC(=O)C5CC5)ncn4)cc3)cc2C(F)(F)F)CC1,inactive,inactive,0.418 µM (active),0.372 µM (active),0.526 µM (active),0.418 µM (active),0.469 µM (active),0.0209 µM (active),11.8 nM (active),8.3 nM (active),,1.26 µM (active),0.316 µM (active),
Cc1ccc2c(=O)c3cccc(CC(=O)O)c3oc2c1C,2.95 µM (active),0.934 µM (active),inactive,inactive,inactive,inactive,inactive,,,,-13.4% (inactive),inactive,,
CCCCN(CCCC)CCC(O)c1cc2c(Cl)cc(Cl)cc2c2cc(C(F)(F)F)ccc12 (stereo not given),10.6 µM (active),8.41 µM (active),inactive,inactive,inactive,inactive,13.2 µM (active),inactive,,,,5.8 µM (active),,
c1cc(OCCN2CCCCC2)cc(-c2n[nH]c3ccc(-c4ncn[nH]4)cc23)c1,0.651 µM (active),1.16 µM (active),inactive,inactive,inactive,inactive,,,,,,inactive,,
COc1cc2nc(N3CCCN(C)CC3)nc(NC3CCN(Cc4ccccc4)CC3)c2cc1OC,2.35 µM (active),2.35 µM (active),8.33 µM (active),5.26 µM (active),11.8 µM (active),11.8 µM (active),13.2 µM (active),,11800 nM (active),,,8.91 µM (active),5.62 µM (active),
NC(=O)[C@@H](CCC(F)(F)F)N(Cc1ccc(-c2ncon2)cc1F)S(=O)(=O)c1ccc(Cl)cc1,20.9 µM (active),18.6 µM (active),inactive,20.9 µM (active),,,,23.5 µM (active),16600 nM (active),18700 nM (active),,,28.2 µM (active),
Nc1ccn([C@@H]2O[C@H](CO)[C@@H](O)[C@H]2O)c(=O)n1,inactive,inactive,0.0743 µM (active),0.0166 µM (active),,,inactive,,,,10.2% (inactive),inactive,,
CC(C)c1cnn2c(NCc3ccccc3)cc(N[C@@H](CO)[C@H](O)CO)nc12,1.03 µM (active) and 332 nM (active),820 nM (active) and 263 nM (active),0.743 µM (active),0.662 µM (active),,1.18 µM (active),1.05 µM (active),0.743 µM (active),590 nM (active),743 nM (active),,0.631 µM (active),0.891 µM (active),
CCCCCCCCCCCCCC(=O)N[C@H](CO)[C@H](O)c1ccc([N+](=O)[O-])cc1,26.3 µM (active),23.5 µM (active),2.35 µM (active),1.66 µM (active),,2.64 µM (active),2.35 µM (active),1.32 µM (active),743 nM (active),1320 nM (active),0.392% (inactive),inactive,,
O=C(CCCCCCC(=O)Nc1ccc([C@H]2O[C@@H](CSc3nc(-c4ccccc4)c(-c4ccccc4)o3)C[C@@H](c3ccc(CO)cc3)O2)cc1)NO,16.4 µM (active),18.4 µM (active),9.35 µM (active),8.33 µM (active),4.69 µM (active),,4.69 µM (active),7.43 µM (active),7430 nM (active),6620 nM (active),-9.54% (inactive),,,-23.6% [at 9.17 µM] (inactive)
C[C@@H](N)C1CCC(C(=O)Nc2ccncc2)CC1 (stereo not given in full),inactive,inactive,inactive,inactive,inactive,inactive,,inactive,inactive,inactive,-5.19% (inactive),inactive,,
c1coc(CNc2ncnc3nc[nH]c23)c1,inactive,18.6 µM (active),inactive,inactive,inactive,inactive,inactive,inactive,inactive,inactive,-0.681% (inactive),,,
C#Cc1cccc(Nc2ncnc3cc(OC)c(OCCCCCCC(=O)NO)cc23)c1,291 nM (active) and 372 nM (active),231 nM (active) and 296 nM (active),1.05 µM (active),0.372 µM (active),0.235 µM (active),0.166 µM (active),0.235 µM (active),0.296 µM (active),209 nM (active),209 nM (active),,2 µM (active),,
CC(C)(C)c1cc(C(C)(C)C)c(NC(=O)c2c[nH]c3ccccc3c2=O)cc1O,11.8 µM (active),7.42 µM (active),inactive,inactive,inactive,,inactive,inactive,inactive,inactive,,7.08 µM (active),6.31 µM (active),

SMILES,Potency [1],Potency [2],Potency [3],Potency [4],Potency [5],Potency [6],Potency [7],Potency [8],Potency [9],Potency [10],activity (max response) [11],Potency [12],Potency [11],"activity change, negative = viability loss [12]"
Cc1ccc(C(=O)c2cc(O)c(O)c([N+](=O)[O-])c2)cc1,20.9 µM (active),23.5 µM (active),inactive,inactive,inactive,,inactive,inactive,inactive,inactive,,23.1 µM (active) and 31.6 µM (active),,
COc1cc(N2CCC(N(C)C)CC2)ccc1Nc1ncc(Cl)c(Nc2ccccc2P(C)(C)=O)n1,0.0661 µM (active),116 nM (active) and 148 nM (active),2.63 µM (active),1.05 µM (active),0.933 µM (active),,2.09 µM (active),0.467 µM (active),,524 nM (active),,8.91 µM (active),2 µM (active),
O=C1N(c2ccccc2)c2ccccc2C1(Cc1ccncc1)Cc1ccncc1,inactive,inactive,inactive,inactive,inactive,,,inactive,,inactive,-5.03% (inactive) and 7.18% (inactive),inactive,,
CC(C)[C@H](CO)Nc1nc(Nc2cccc(Cl)c2)c2ncn(C(C)C)c2n1,2.59 µM (active),3.32 µM (active),2.09 µM (active),0.743 µM (active),4.18 µM (active),5.9 µM (active),8.33 µM (active),1.32 µM (active),372 nM (active),418 nM (active),,20 µM (active),22.4 µM (active),
Nc1nc(N)nc(-c2cc(Cl)ccc2Cl)n1,inactive,inactive,inactive,inactive,inactive,inactive,inactive,,,inactive,,inactive,,
Cc1cc2c(F)c(Oc3ncnn4cc(OC[C@@H](C)O)c(C)c34)ccc2[nH]1,5.9 µM (active),9.34 µM (active),inactive,inactive,,,18.7 µM (active),,,9350 nM (active),,inactive,,
N[C@@H](Cc1cc(I)c(Oc2cc(I)c(O)c(I)c2)c(I)c1)C(=O)O,inactive,inactive and 1.61 µM (active),inactive,inactive,,,inactive,inactive,inactive,inactive,3.69% (inactive) and -6.52% (inactive),inactive,,
CC(O)(C#Cc1ccc2c(c1)N(c1nc(N)ncc1Cl)CC2)c1nccs1 (stereo not given),13 µM (active),10.3 µM (active),inactive,inactive,inactive,,,,,inactive,,,,
NCCS(=O)(=O)O,inactive,inactive,inactive,inactive,inactive,inactive,inactive,inactive,inactive,inactive,6.15% (inactive) and -3.63% (inactive),inactive,,
NC(CO)(CO)CCc1ccc(Sc2cccc(OCc3ccccc3)c2)cc1Cl,7.42 µM (active),3.72 µM (active),13.2 µM (active),7.43 µM (active),7.43 µM (active),14.8 µM (active),10.5 µM (active),,,,,3.98 µM (active),,
CNC(=O)c1cc(Oc2ccc(NC(=O)Nc3cc(C(C)(C)C)nn3-c3ccc4ncccc4c3)c(F)c2)ccn1,0.0366 µM (active),73.1 nM (active) and 52.5 nM (active),inactive,inactive,inactive,,inactive,,,469 nM (active),,31.6 µM (active),28.2 µM (active),
Nc1nc(-c2nn(Cc3ccccc3F)c3ncccc23)nc(N)c1N1CCOCC1,inactive,inactive,inactive,inactive,,inactive,inactive,inactive,inactive,inactive,8.84% (inactive),inactive,,
O=C(O)CCCc1c[nH]c2ccccc12,inactive,inactive,inactive,inactive,inactive,inactive,inactive,inactive,inactive,inactive,1.46% (inactive),inactive,,
O=C(NC1CCNCC1)c1[nH]ncc1NC(=O)c1c(Cl)cccc1Cl,0.59 µM (active),0.411 µM (active),1.32 µM (active),1.18 µM (active),1.66 µM (active),2.35 µM (active),1.48 µM (active),1.05 µM (active),1320 nM (active),1320 nM (active),,,1.12 µM (active),
CCC(C)(C)C(=O)O[C@H]1C[C@@H](C)C=C2C=C[C@H](C)[C@H](CC[C@@H]3C[C@@H](O)CC(=O)O3)[C@H]21,8.41 µM (active) and 9.34 µM (active),2.99 µM (active) and 3.72 µM (active),20.9 µM (active),18.7 µM (active),,,14.8 µM (active),,,,-9.24% (inactive) and -17.2% (inactive),inactive and 17.8 µM (active),,
